Screens from PubChem.
The full list was thinned out, with hits kept by preference.
Giardia FBPA inh = Giardia lamblia aldolase inhibition. hit rate 0.71% among 290,000. Potency, µM (series often up to 59.6 µM), inactives show at the top dose activity, negative = inhibition, most hits filed as inhibitors. A8B2U2. purified Giardia FBPA; note: potency is the fitted concentration of half-maximal effect; % is set by controls: 0 for no effect and ±100 for the full control effect; nearly all actives have a fitted effect of over 55% in size
Target sequence (A8B2U2 whole entry, looked up): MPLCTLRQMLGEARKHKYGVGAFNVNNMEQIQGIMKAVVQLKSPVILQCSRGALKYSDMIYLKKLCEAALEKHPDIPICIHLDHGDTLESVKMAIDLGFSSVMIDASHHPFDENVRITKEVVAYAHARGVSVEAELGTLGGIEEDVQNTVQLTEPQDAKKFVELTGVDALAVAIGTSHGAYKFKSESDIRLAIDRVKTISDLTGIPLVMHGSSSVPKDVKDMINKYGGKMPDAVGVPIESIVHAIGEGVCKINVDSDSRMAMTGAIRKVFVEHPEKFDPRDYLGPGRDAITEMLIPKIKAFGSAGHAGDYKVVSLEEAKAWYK
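40 nM FBPA preincubated 10 min at RT with compound (up to 57.5 uM final), then substrate plus GAPDH/TPI/NAD/arsenate coupling and diaphorase/resazurin added. Fluorescence read after 20 min at RT, 525/598 nm.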
Shiga toxin inh = Shiga toxin inhibition | Vero cells, Shiga toxin protein synthesis inhibition reporter | inhibition, % at 38.7 µM | hit rate 9.2% among 290,000 | AID 2315; in the data active = inhibition mostly above about 28%, no sharp cut-off; inactive = mostly below about 43%; note: 0% is about no effect
Cycloheximide cs = counter-screen hit for Shiga toxin inhibitors, cycloheximide; cell reporter, cycloheximide protein synthesis inhibition counterscreen; max response, %; hit rate 12% among 300,000; AID 2314; in the data active = max response mostly above about 13%, no sharp cut-off; inactive = mostly below about 14%; note: read at 38.3 µM for the half of the compounds with a filed dose; 0% is about no effect
RE007 growth inh = less growth of the S. pombe RE007 Vpr strain; hit rate 0.21% among 360,000; S. pombe RE007 Vpr strain, BacTiter-Glo ATP luminescence, 24 h; Potency, µM (doses to about 92.2 µM), without a hit: top-dose activity change, negative = less growth, most hits filed as inhibitors; AID 651644; active = well fitted falling curve with a large enough effect; inconclusive = small, poorly fitted or top-dose-only effect; inactive = no such curve, though single readings can be large or run the other way; note: potency is the fitted concentration of half-maximal effect; % is set by controls: 0 for no effect and ±100 for the full control effect; nearly all actives have a fitted effect of over 50% in size
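Fission yeast strain RE007, carrying one chromosomally integrated HIV-1 vpr copy, was seeded at OD 0.01 in PMG+AL medium with 23 nL pinned compound. After 24 h at 30 °C and 99% humidity, viability was read by BacTiter-Glo luminescence.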
TbPYK inhibitor = T. brucei pyruvate kinase inhibition; TbPYK enzyme, Kinase-Glo Plus ATP luminescence, 45 min; AID 624173; Potency, µM (series often up to 76.8 µM), without a hit: at the highest dose activity, negative = inhibition, actives largely listed as inhibitors; hit rate 0.12% among 410,000; Q57TT1; note: potency is the fitted concentration of half-maximal effect; % is set by controls: 0 for no effect and ±100 for the full control effect; nearly all actives have a fitted effect of over 50% in size
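Readout: single end-point luminescence (Kinase-Glo Plus, 10 min). Reaction conditions were TbPYK/substrate plus 130 uM ADP, 45 min at RT, pH 7.2 TEA buffer. No-enzyme wells served as controls, and data were normalized before concentration-response fitting.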
LmPK inh = LmPK (Leishmania mexicana) enzyme inhibition; Q27686; purified LmPK, Kinase-Glo ATP luminescence, 1 h; Potency, µM (series often up to 57.5 µM), without a hit: at the highest dose activity change, negative = inhibition, usual class: inhibitors; hit rate 0.37% among 290,000; AID 1721; note: potency is the fitted concentration of half-maximal effect; % is set by controls: 0 for no effect and ±100 for the full control effect
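Kinase-Glo luminescence read after 1 h RT reaction of 0.1 nM LmPK with 0.5 mM PEP and 0.1 mM ADP. Activity scaled between uninhibited and enzyme-free controls.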
* = called active by the depositor; u = inconclusive; x = not tested or not shown; + = active, no number. Unless noted, calls come from the whole dose curve; as a rule, active = well fitted curve in the direction sought with a large enough effect; inconclusive = small, poorly fitted or top-dose-only effect, or another doubt; inactive = no such curve, though single readings can be large; an effect the other way counts as inactive or inconclusive.

SMILES | Giardia FBPA inh | Shiga toxin inh | Cycloheximide cs | RE007 growth inh | TbPYK inhibitor | LmPK inh
S=C(Nc1ccc(Br)cc1)NC1CCCC1 | 3% | 63* | 42* | 8% | -15% | 1%
COc1ccc(OC)c(NC(=O)Cn2c(=O)c3cccn3c3ccccc32)c1 | x | x | x | x | -2% | x
O=C(CCc1ccccc1)NCCSc1ccccc1 | 1% | 95* | 31* | 14% | -2% | 0%
O=c1c2ccccc2nc(/C=C/c2ccc3c(c2)OCO3)n1CCCO | 0% | 47 | 24* | 29% | -15% | -3%
COc1ccc(C(=O)c2cn(CC(=O)Nc3cc(OC)cc(OC)c3)c3ccc(OC)cc3c2=O)cc1 | x | x | x | x | -4% | x
Cn1nccc1NC(=O)Nc1cccc(Cl)c1Cl | 14% | 6 | 7 | -7% | -2% | 1%
COc1ccc(N2CC(O)=C(c3nc4ccccc4s3)C2=N)cc1 | 20% | 68 | 20* | 3% | -2% | 3%
CCOC(=O)c1c(NCc2ccccc2)n[nH]c1C | -6% | 25 | -1 | 3% | -1% | -3%
COc1ccc(S(=O)(=O)Nc2noc3ccccc23)cc1OC | 9% | -8 | -1 | 28% | -10% | 3%
CC(NCCC1(C(C)C)CCOC(C)(C)C1)c1cccs1 (centres undefined) | -4% | 27 | 8.8* | -11% | -17% | 3%
O=C(N/N=C/c1ccc([N+](=O)[O-])o1)c1cc(-c2ccncc2)nc2ccccc12 | -10% | 27 | 2 | -21% | -8% | 3%
CCOC(=O)C(O)(c1ccc(NC(=O)c2ccc(Cl)c(Cl)c2)cc1)C(F)(F)F (centres undefined) | -24% | 45 | 12 | u | 1% | 5%
CCOC(=O)c1ccc(NC(=O)N2CCN(CCc3ccccc3)CC2)cc1 | -1% | 12 | 20* | -6% | 7% | 4%
O=C(Nc1ccc(Cl)cc1)NC1CCCCC1 | 1% | 100 | 38* | 4% | -2% | 5%
CCN(CC(=O)Nc1c(F)cccc1F)C(=O)CCCN1C(=O)c2cccc3cccc(c23)C1=O | x | x | x | 4% | 2% | x
COc1ccc(-c2nnc(NC(=O)c3ccc(S(=O)(=O)N4CCCc5ccccc54)cc3)o2)cc1 | 28% | -1 | 1 | -14% | -6% | 0%
Cc1cccc(NC(=O)C2CCCN(S(=O)(=O)c3ccc4c(c3)oc(=O)n4C)C2)c1C (centres undefined) | x | x | x | x | 0% | x
CC(C)(C)c1ccc(C(=O)Nc2ccc(O)c3c(=O)cc(-c4ccccc4Cl)oc23)cc1 | -2% | 33 | 4 | 0% | 3% | 8%
Cc1c(Cl)cccc1NC(=O)Nc1ccc2snnc2c1 | x | x | x | x | -5% | x
Nc1c(-c2cccs2)cnn1-c1nc(-c2ccc(F)cc2)cs1 | 2% | 44* | 17* | -8% | -2% | 1%
Cc1ccc(-c2nnc(N)s2)cc1 | -3% | 66* | 43* | 1% | 5% | -5%
CCCC12CN3CCN(CC(C3)/C1=N\NC(=O)c1ccc(F)cc1)C2 | -1% | -12 | 5 | 4% | 1% | -4%
Cc1cc(C)nc(CCNC(=O)CC2C(=O)NCCN2Cc2ccccc2)n1 (centres undefined) | -20% | -7 | 7 | -5% | 3% | -1%
CN(C)CCCNc1oc(/C=C/c2ccc(F)cc2)nc1C#N | x | x | x | x | 3% | x
O=C(c1cc(-c2ccc3c(c2)OCO3)on1)N1CCOCC1 | 0% | + | 20* | -8% | -5% | u
SMILES | Giardia FBPA inh | Shiga toxin inh | Cycloheximide cs | RE007 growth inh | TbPYK inhibitor | LmPK inh
COc1ccc(C2=NOC(C(=O)N3CCCc4ccccc43)C2)cc1 (centres undefined) | 0% | 40 | 23* | 5% | -1% | 2%
Cc1ccc(SCc2nnc(N)s2)cc1 | -5% | 0 | 10* | -4% | 2% | -4%
Cc1ccn2c(c1)nc(=S)n2C(=O)c1ccccc1 | -3% | 121* | 114* | -2% | -28% | u
N/C(=N\OC(=O)c1ccc2c(c1)OCO2)c1cccc([N+](=O)[O-])c1 | 1% | 88 | 31* | -19% | -23% | -10%
Cn1cccc1C(=O)NC(=O)COC(=O)C12CC3CC(CC(O)(C3)C1)C2 | -9% | 53* | 43* | 3% | -2% | u
COc1cc2ncc3c(-c4ccccc4)nn(CC(=O)NC4CCCCC4)c3c2cc1OC | x | x | x | x | 1% | x
O=C(O)C(Oc1ccc2ccccc2c1)c1ccccc1 (centres undefined) | x | x | x | -25% | -2% | x
S=c1[nH]nc(-c2cccnc2)n1Cc1ccccc1 | -3% | -5 | -3 | -1% | u | u
COC(=O)c1ccc(NC(c2ccc(Cl)cc2)P(=O)(OC)OC)cc1 (centres undefined) | 0% | 20 | 32* | 18% | -12% | 9%
NC(=O)c1cccc(-c2cc(Nc3ccc(OC(F)(F)F)cc3)ncn2)c1 | -9% | 26 | 13* | 2% | 0% | 5%
Cc1ccc(-c2nsc3c(N4CCC(C(N)=O)CC4)ncnc23)cc1 | 7% | 52* | 33* | 4% | -5% | 5%
CCC(=Cc1ccccc1O)c1ccncc1 | x | x | x | -5% | -4% | x
O=C(Nc1nnc(-c2ccco2)s1)c1ccccc1 | -7% | 89* | 44* | -11% | -7% | -19%
CN(C)c1ccc(N=C/C=C2\N(C)c3ccccc3C2(C)C)cc1 | -11% | 167* | 68* | u | -11% | -15%
N#C/C(=N/Nc1ccccc1[N+](=O)[O-])C(N)=S | -24% | 28 | 5 | 1% | -10% | 1%
O=C(c1cc(C2CC2)on1)N1CCN(c2ccccc2)CC1 | -4% | 47* | 24* | -11% | 3% | -1%
